Test results published in PubChem BioAssay (EPA / NIEHS).
Where “and” joins values, the source holds several entries; their conditions need not be identical. Identical values can stand only once. Inconclusive results are not listed. Calls of active or inactive are those of the source. The calls were made as follows, unless noted: active = hit-call score of the fitted dose curve at least 0.9, where 1 is the maximum; inconclusive = response in the unintended direction; inactive = score below 0.9.

How the values were obtained:
[1] = TOX21_p53_BLA_p2_viability: Viability Assessment in the Tox21 HCT-116 p53 Agonism Beta-lactamase Assay, Phase 2 (AID 2283591);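 also: compound exposure lasted 16 h at 37 °C; actives lower the ATP signal meaning cytotoxicity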
Outline: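 Cytotoxicity readout: CellTiter-Glo ATP luminescence, 30 min at room temperature, after the beta-lactamase read. Cells were HCT116 exposed 16 h at 37C to compounds pin-transferred at 217-fold dilution from DMSO stocks.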

[2] = biological target: Cellular tumor antigen p53 (Homo sapiens) (UniProt P04637); experiment: TOX21_p53_BLA_p2_ratio: Tox21 HCT-116 p53 Agonism Beta-lactamase Assay, Ratio, Phase 2 (AID 2283592)
Outline: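 Ratio endpoint: beta-lactamase cleavage of CCF4-AM, blue (460 nm) over green (530 nm). HCT116 reporter line; 16 h treatment, 37C; substrate 2 h RT.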

[3] = TOX21_p53_BLA_p3_viability: Viability Assessment in the Tox21 HCT-116 p53 Agonism Beta-lactamase Assay, Phase 3 (AID 2283593);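 also: cells exposed to compound for 16 h before reading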
Outline: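 Cellular ATP was quantified by CellTiter-Glo luminescence, read after 30 min at room temperature. Beforehand, HCT116 cells (4000/well) received compound 5 h post-seeding, 217-fold diluted from DMSO, then incubated 16 h at 37C.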

[4] = biological target: Cellular tumor antigen p53 (Homo sapiens) (UniProt P04637); experiment: TOX21_p53_BLA_p3_ratio: Tox21 HCT-116 p53 Agonism Beta-lactamase Assay, Ratio, Phase 3 (AID 2283596)
Outline: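 Cells were seeded at 4000/well, rested 5 h at 37C, then dosed with DMSO compound solutions (217-fold dilution) for 16 h. CCF4-AM substrate was loaded for 2 h at room temperature, and the 460/530 nm emission ratio was fitted for gain of signal versus DMSO.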

[5] = TOX21_p53_BLA_p4_viability: Viability Assessment in the Tox21 HCT-116 p53 Agonism Beta-lactamase Assay, Phase 4 (AID 2283597);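 also: hits lower the luminescence signal meaning cytotoxicity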
Outline: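 Cytotoxicity was inferred from loss of CellTiter-Glo luminescence. HCT116 cells had been dosed with compounds after 5 h plating, incubated 16 h at 37C and 5% CO2, and exposed to the CCF4-AM substrate for 2 h.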

[6] = TOX21_p53_BLA_p5_viability: Viability Assessment in the Tox21 HCT-116 p53 Agonism Beta-lactamase Assay, Phase 5 (AID 2283600)
Outline: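 Luciferase-coupled ATP quantitation of cells treated for 16 h (37C, 5% CO2) with test chemicals delivered in DMSO via a 217-fold dilution; 4000 cells/well; reagent incubated 30 min at room temperature before luminescence reading.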

[7] = biological target: Cellular tumor antigen p53 (Homo sapiens) (UniProt P04637); experiment: TOX21_p53_BLA_p4_ratio: Tox21 HCT-116 p53 Agonism Beta-lactamase Assay, Ratio, Phase 4 (AID 2283601)
Outline: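 Signal is the blue/green (460nm/530nm) ratio of cleaved versus uncleaved CCF4-AM substrate, read after 2 h substrate loading. Cells were HCT116 carrying the p53-responsive beta-lactamase reporter, dosed 16 h at 37C, 5% CO2; CellTiter-Glo measured in parallel.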

[8] = biological target: Cellular tumor antigen p53 (Homo sapiens) (UniProt P04637); experiment: TOX21_p53_BLA_p5_ratio: Tox21 HCT-116 p53 Agonism Beta-lactamase Assay, Ratio, Phase 5 (AID 2283599)
Outline: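 Beta-lactamase reporter ratio (blue 460 nm over green 530 nm, 405 nm excitation) after 2 h CCF4-AM loading, in HCT-116 cells exposed 16 h at 37 C to compounds pinned at 217-fold dilution. Increases relative to DMSO baseline scored.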

PGR (gene 5241) [9] = biological target: PGR (gene 5241) (UniProt P06401); experiment: TOX21_PR_BLA_Followup_Agonist_ratio: Tox21 HEK293 Progesterone Receptor (PR) Agonism Beta-lactamase Follow-Up Assay, Ratio (AID 2283933)
Outline: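 Ratio-based beta-lactamase reporter signal after 16 hr compound treatment of PR-UAS-bla HEK293T cells at 37C. Substrate loading lasted 2 hr at room temperature.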

PGR (gene 5241) [10] = biological target: PGR (gene 5241) (UniProt P06401); experiment: TOX21_PR_BLA_Followup_Antagonist_ratio: Tox21 HEK293 Progesterone Receptor (PR) Antagonism Beta-lactamase Follow-Up Assay, Ratio (AID 2283934);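 also: PR-UAS-bla HEK293T cells stimulated with 1 nM R5020 agonist for 16 hr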
Outline: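 Measured in PR-UAS-bla HEK293T cells co-treated with compound and 1 nM promegestone for 16 hr; beta-lactamase ratio read after 2 h FRET substrate loading, with parallel CellTiter-Glo cytotoxicity.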

[11] = TOX21_PR_BLA_Followup_Agonist_viability: Viability Assessment in the Tox21 HEK293 Progesterone Receptor (PR) Agonism Beta-lactamase Follow-Up Assay (AID 2283935);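 also: signal loss means lower viability so actives are cytotoxic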
Outline: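 Viability is read as CellTiter-Glo luminescence, where loss of signal indicates cytotoxicity. The cells are PR-UAS-bla HEK293T given compounds for 16 hr at 37C and 5% CO2, in the same wells used for the bla readout.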

[12] = TOX21_PR_BLA_Followup_Antagonist_viability: Viability Assessment in the Tox21 HEK293 Progesterone Receptor (PR) Antagonism Beta-lactamase Follow-Up Assay (AID 2283936);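 also: cells exposed to compound with R5020 agonist for 16 h; hits lower the luminescence signal meaning cytotoxicity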
Outline: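 PR-UAS-bla HEK293T cells in medium with 2% charcoal-stripped FBS were treated with compounds plus R5020 for 16 hr at 37C. After the beta-lactamase read, CellTiter-Glo was added to the same wells and luminescence read after 30 min at room temperature.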

PGR (gene 5241) [13] = biological target: PGR (gene 5241) (UniProt P06401); experiment: TOX21_PR_LUC_Followup_Agonist: Tox21 HEK293 Progesterone Receptor (PR) Agonism Luciferase Follow-Up Assay (AID 2283937; active = hit-call score of the fitted dose curve at least 0.9, where 1 is the maximum; inactive = score below 0.9)
Outline: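 In HEK293 cells stably expressing PR-A with a luciferase reporter, compounds were incubated 16 h at 37C, and induced luminescence was quantified with ONE-Glo, multiplexed with cell viability.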

PGR (gene 5241) [14] = biological target: PGR (gene 5241) (UniProt P06401); experiment: TOX21_PR_LUC_Followup_Antagonist: Tox21 HEK293 Progesterone Receptor (PR) Antagonism Luciferase Follow-Up Assay (AID 2283938);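 also: curve fitted upward as signal gain over DMSO baseline despite antagonist label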
Outline: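 HEK293-PR-A-luc cells were precultured 5 days in medium with 10% charcoal-stripped FBS, seeded 3,000/well, then exposed to compounds in DMSO for 16 h at 37C. Luciferase was read by ONE-Glo luminescence after 30 min at room temperature.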

[15] = TOX21_PR_LUC_Followup_Agonist_viability: Viability Assessment in the Tox21 HEK293 Progesterone Receptor (PR) Agonism Luciferase Follow-Up Assay (AID 2283941);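 also: loss of signal means cytotoxicity so actives lower viability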
Outline: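 Seeding: HEK293-PR-A-luc, 3,000 cells/well, 5 h at 37C. Treatment: compound in DMSO, 16 h, 37C. Read: CellTiter-Glo ATP luminescence, signal loss taken as lower viability.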

[16] = CCTE_Harrill_HTTr_Viability_MCF7: CCTE's 6-hour Cell Viability Assessment for the High-Throughput Transcriptomics (HTTr) Platform, in MCF-7 cells cultured in DMEM + 10% fetal bovine serum, Harrill Lab (AID 2284010; active = hit-call score of the fitted dose curve at least 0.9, where 1 is the maximum; inactive = score below 0.9)
Outline: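 Eight-point concentration series, six-hour exposure. Propidium iodide exclusion imaged to assess membrane integrity as a cytotoxicity readout; bidirectional fitting was done with DMSO as negative control and activity baseline.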

[17] = CCTE_Harrill_HTTr_Apoptosis_MCF7: CCTE's 6-hour Apoptosis Assessment for the High-Throughput Transcriptomics (HTTr) Platform, in MCF-7 cells cultured in DMEM + 10% fetal bovine serum, Harrill Lab (AID 2284011; active = hit-call score of the fitted dose curve at least 0.9, where 1 is the maximum; inactive = score below 0.9)
Outline: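 MCF-7 cells in DMEM + 10% fetal bovine serum were exposed to chemicals for 6 hours over an eight-point dilution series. Caspase-3/7 activation was imaged by high content imaging with CellEvent Caspase 3/7 Green; bidirectional fitting used DMSO as baseline.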

Sequence of PGR (gene 5241) (P06401 whole entry, looked up): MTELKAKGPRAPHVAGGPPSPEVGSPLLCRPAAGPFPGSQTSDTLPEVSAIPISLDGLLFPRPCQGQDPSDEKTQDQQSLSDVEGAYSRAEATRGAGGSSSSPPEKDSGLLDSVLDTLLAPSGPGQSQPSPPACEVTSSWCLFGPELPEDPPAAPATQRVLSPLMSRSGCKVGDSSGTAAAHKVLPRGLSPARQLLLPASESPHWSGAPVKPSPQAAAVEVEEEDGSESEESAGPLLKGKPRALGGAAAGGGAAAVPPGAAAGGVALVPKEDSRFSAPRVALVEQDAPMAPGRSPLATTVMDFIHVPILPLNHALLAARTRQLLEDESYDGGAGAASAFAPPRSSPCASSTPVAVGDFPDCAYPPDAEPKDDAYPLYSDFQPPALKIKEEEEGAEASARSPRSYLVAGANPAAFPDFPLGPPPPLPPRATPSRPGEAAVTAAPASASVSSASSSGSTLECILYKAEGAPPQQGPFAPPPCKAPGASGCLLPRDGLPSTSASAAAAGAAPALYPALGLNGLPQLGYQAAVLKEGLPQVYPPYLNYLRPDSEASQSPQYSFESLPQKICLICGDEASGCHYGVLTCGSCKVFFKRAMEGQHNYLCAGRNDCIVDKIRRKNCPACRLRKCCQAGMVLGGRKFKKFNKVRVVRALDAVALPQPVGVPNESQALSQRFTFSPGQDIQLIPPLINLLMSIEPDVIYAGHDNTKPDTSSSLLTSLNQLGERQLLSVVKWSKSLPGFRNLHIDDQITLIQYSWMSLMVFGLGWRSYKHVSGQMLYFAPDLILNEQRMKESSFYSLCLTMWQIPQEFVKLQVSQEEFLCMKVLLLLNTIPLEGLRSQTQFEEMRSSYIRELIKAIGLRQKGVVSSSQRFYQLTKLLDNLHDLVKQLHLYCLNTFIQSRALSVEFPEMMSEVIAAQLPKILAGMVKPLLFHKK
Sequence of Cellular tumor antigen p53 (Homo sapiens) (P04637 whole entry, looked up): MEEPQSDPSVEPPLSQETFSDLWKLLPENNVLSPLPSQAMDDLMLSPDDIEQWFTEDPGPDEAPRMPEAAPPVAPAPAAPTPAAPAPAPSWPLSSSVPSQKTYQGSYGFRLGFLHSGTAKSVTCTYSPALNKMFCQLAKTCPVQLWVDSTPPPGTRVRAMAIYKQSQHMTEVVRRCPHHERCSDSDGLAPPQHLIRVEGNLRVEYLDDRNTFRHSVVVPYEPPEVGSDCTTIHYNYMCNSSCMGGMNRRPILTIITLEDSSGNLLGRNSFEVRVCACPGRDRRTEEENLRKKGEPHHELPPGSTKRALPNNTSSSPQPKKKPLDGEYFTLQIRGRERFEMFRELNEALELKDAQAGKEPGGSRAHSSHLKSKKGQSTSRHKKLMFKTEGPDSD

With `COc1ccc(CN2CCNCC2)c(OC)c1OC` the outcome [1] was “inactive”, the outcome [2] was “inactive” and the outcome [3] was “inactive”. The outcome [4] was “inactive”, the outcome [5] was “inactive” and the outcome [6] was “inactive”. The outcome [7] was “inactive”.
In the case of `O=C/C=C/c1ccco1`, the outcome [1] was “inactive”, the outcome [2] was “inactive” and the outcome [3] was “inactive”. For the same compound, the outcome [4] was “inactive”, the outcome [5] was “inactive” and the outcome [6] was “inactive”. For the same compound, the outcome [7] was “inactive”.
In the case of `Oc1cccc(Cl)c1`, the outcome [1] was “inactive”, the outcome [2] was “inactive” and the outcome [3] was “inactive”. For the same compound, the outcome [4] was “inactive”, the outcome [8] was “inactive” and the outcome [6] was “inactive”. For the same compound, the outcome [7] was “inactive”.
With `CCCCN=C=O` the outcome [1] was “inactive”, the outcome [2] was “inactive” and the outcome [3] was “inactive”. For the same compound, the outcome [4] was “inactive”, the outcome [5] was “inactive” and the outcome [7] was “inactive”.
With `Oc1c(Cl)c(Cl)cc(Cl)c1Cl` the outcome [1] was “inactive”, the AC50 [2] was 12.2 µM (active) and the outcome [3] was “inactive”. The AC50 [4] was 13.4 µM (active), the outcome [5] was “inactive” and the AC50 [8] was 18.7 µM (active). For the same compound, the AC50 [7] was 22.6 µM (active).
In the case of `CC(C)OC(=O)Cc1ccccc1`, the outcome [1] was “inactive”, the outcome [2] was “inactive” and the outcome [3] was “inactive”. The outcome [4] was “inactive”, the outcome [5] was “inactive” and the outcome [8] was “inactive”. The outcome [7] was “inactive”.
For `COc1cc(N)c(Cl)cc1C(=O)NC1CN2CCC1CC2` (configuration not stated), the outcome [1] was “inactive”, the outcome [2] was “inactive” and the outcome [3] was “inactive”. For the same compound, the outcome [4] was “inactive”, the outcome [5] was “inactive” and the outcome [7] was “inactive”.
In the case of `CCOC(=O)C1(c2ccccc2)CCN(CCC(C#N)(c2ccccc2)c2ccccc2)CC1`, the outcome [1] was “inactive”, the AC50 [2] was 16.3 µM (active) and 6.96 µM (active) and the outcome [3] was “inactive”. For the same compound, the AC50 [4] was 41.6 µM (active) and 7.95 µM (active), the outcome [5] was “inactive” and the AC50 [8] was 56.4 µM (active) and 23.9 µM (active). The outcome [6] was “inactive”, the AC50 [7] was 43.7 µM (active) and 8.27 µM (active) and the outcome (PGR (gene 5241) [9]) was “inactive”. For the same compound, the AC50 (PGR (gene 5241) [10]) was 13.7 µM (active), the outcome [11] was “inactive” and the outcome [12] was “inactive”. For the same compound, the outcome (PGR (gene 5241) [13]) was “inactive”, the outcome (PGR (gene 5241) [14]) was “inactive” and the outcome [15] was “inactive”.
In the case of `Oc1ccc(C2(c3ccc(O)cc3)CCCCC2)cc1`, the AC50 [1] was 72.1 µM (active), the AC50 [2] was 83.2 µM (active) and the AC50 [3] was 44.1 µM (active). For the same compound, the AC50 [4] was 83.7 µM (active), the AC50 [5] was 46.3 µM (active) and the AC50 [8] was 82.3 µM (active). The AC50 [6] was 74 µM (active), the AC50 [7] was 82.9 µM (active) and the outcome [16] was “inactive”. For the same compound, the outcome [17] was “inactive”.
For `C=CC1CC=CCC1` (configuration not stated), the outcome [1] was “inactive”, the outcome [2] was “inactive” and the outcome [3] was “inactive”. The outcome [4] was “inactive” and the outcome [8] was “inactive”.
